# Laboratory results as given in PubChem BioAssay (EPA / NIEHS).
# Where a structure was tested more than once in an assay, its records may differ in their call. Calls of active or inactive are those of the source. The calls were made as follows: active = hit-call score of the fitted dose curve at least 0.9, where 1 is the maximum; inactive = score below 0.9.
# Read-out: growth arrest and DNA damage 45 (GADD45A), GADD45A (gene 1647)
# Experiment: LTEA_HepaRG_GADD45A: Life Technologies and Expression Analysis (LTEA) Assay for growth arrest and DNA damage 45 (GADD45A) using HepaRG (AID 2283458)
# Settings: mRNA level, 48 h; actives raise or lower the signal
# Description: LTEA_HepaRG is a cell based, multiplexed-readout assay that uses HepaRG, a human liver cell line, with measurements taken at 48 hours after chemical dosing on a 96-well plate.LTEA_HepaRG_GADD45A is one of 102 assay component(s) measured in the LTEA HepaRG cell culture assay. It is a marker of Oxidative Stress.Data from the assay component LTEA_HepaRG_GADD45A was analyzed into 1 endpoint. This assay endpoint, LTEA_HepaRG_GADD45A, was analyzed with bidirectional fitting relative to DMSO as the negative control and baseline of activity. Using a type of inducible reporter, measures of mRNA induction for gain or loss-of-signal activity can be used to understand regulation of transcription factor activity. To generalize the intended target to other relatable targets, this assay endpoint is annotated to the cell cycle intended target family, where the subfamily is Oxidative Stress.
# A total of 1060 chemcials from the ToxCast library were tested in eight-point concentration-response experiments. Cell culture and cytotoxicity assays were conducted at Thermo Fisher Scientific's Custom Services facility (Madison, WI). A single lot of human HepaRG cells (Thermo Fisher Scientific, Frederick, MD) was used for the cell culture experiments. 96-well format collagen type I coated plates of human HepaRG cells were prepared using established methods. Briefly, cryopreserved HepaRG cells were thawed, plated at a density of approximately 100,000 cells/well in HepaRG Thaw, Plate, and General Purpose media (HPRG770, Thermo Fisher Scientific), and incubated for 48 hours. 0.5% DMSO was selected as vehicle control to balance the requisite need of DMSO in HepaRG cultures to maintain differentiation (for example, baseline metabolism, proportions of hepatocytes vs. cholangiocytes), while enabling further hepatic receptor pathway activation (for example, PXR and CAR) in response to chemical exposure. 48 hours after plating, the culture medium was replaced with HepaRG Serum-Free Incudtion Media. Cells were exposed to each test chemical in duplicate and maintained in CO2 incubators for another 48 hours. Chemical plates were thawed to room temperature and 200x concentrations of treatment groups were prepared. 8-point conentration-reponse curves were made with the highest exposure at 100 uM, followed by half-log dilutions, all in 0.5% DMSO. Each test plate contained variouse controls, induction positive controls (1mM phenobarbital), cytotoxicity positive controls ([…] aflatoxin B1), vehicle controls (0.5% DMSO), and total lysis controls (0.5% DMSO). Cell morphology images were taken using an Essen IncuCyte FLR automated microscope, with six 96-well plates imaged in about 24 minutes. Images were captured and exported and JPEG files. Spent culture media was transfered to black-well plates for the LDH assay, and remaining media was sorted at -80 C for later use. Cells were treated with RLT buffer and frozen until shipped for gene expression analysis. Total RNA was isolated from the cell suspension in 75 uL of Buffer RLT (Qiagen, Germantown, MD 20874) by Quintiles/Expression Analysis (Durham, NC) using a custom isolation procedure. Total RNA from each plate well was transferred to a preamplification plate. Fluidigm's 96.96 Dynamic ArrayTM (Fluidigm, Amsterdam, the Netherlands) technology was used for gene expression analyses by quantitative reverse transcription polymerase chain reaction (qRT-PCR, performed by Quintiles/Expression Analysis, Durham, NC)89. Standard TaqManTM Assays (Applied Biosystems/ThermoFisher Scientific, Foster City, CA) were used to assess the expression of 93 genes selected based on their selectivity and sensitivity to important hepatic receptors known to be modulated by environmental chemicals; importance in human hepatocyte functionality; and hepatotoxicity. […]
SMILES,outcome,AC50
Cc1cc(Cl)ccc1OCC(=O)O,inactive,–
O=C(O)c1nc(Cl)ccc1Cl,inactive,–
CNC(=O)ON=CC(C)(C)SC,inactive,–
N#Cc1cc(Br)c(O)c(Br)c1,–,72.5 µM (active)
C#CCOS(=O)OC1CCCCC1Oc1ccc(C(C)(C)C)cc1 (stereo not given),–,50 µM (active)
CCCC1COC(Cn2cncn2)(c2ccc(Cl)cc2Cl)O1 (stereo not given),–,67.2 µM (active)
CCOc1cc(Oc2ccc(C(F)(F)F)cc2Cl)ccc1[N+](=O)[O-],inactive,–
COP(=S)(OC)Oc1nc(Cl)c(Cl)cc1Cl,inactive,–
CNC(=S)S,inactive,–
COC(=O)N(OC)c1ccccc1COc1ccn(-c2ccc(Cl)cc2)n1,–,60 µM (active)
CON(C)C(=O)Nc1ccc(Cl)c(Cl)c1,inactive,–
CCCCOC(=O)c1ccccc1C(=O)OCCCC,inactive,–
CCCCNC(=O)n1c(NC(=O)OC)nc2ccccc21,inactive,–
COc1ccc(C(c2ccc(OC)cc2)C(Cl)(Cl)Cl)cc1,inactive,–
CC(C)Oc1cc(-n2nc(C(C)(C)C)oc2=O)c(Cl)cc1Cl,inactive,–
COC(=O)C=C(C)OP(=O)(OC)OC,inactive,–
CC(Oc1ccc(Cl)cc1Cl)C(=O)O (stereo not given),inactive,–
CC1COC(Cn2cncn2)(c2ccc(Oc3ccc(Cl)cc3)cc2Cl)O1 (stereo not given),–,12 µM (active)
C=CCC1=C(C)[C@@H](OC(=O)[C@@H]2[C@@H](C=C(C)C)C2(C)C)CC1=O,inactive,–
Cc1c(F)c(F)c(COC(=O)C2C(/C=C(\Cl)C(F)(F)F)C2(C)C)c(F)c1F (stereo not given),inactive,–

SMILES,outcome,AC50
CCON=C(CC)C1=C(O)CC(c2c(C)cc(C)cc2C)CC1=O (stereo not given),inactive,–
C=CC1(C)OC(=O)N(c2cc(Cl)cc(Cl)c2)C1=O (stereo not given),inactive,–
CCNc1nc(Cl)nc(NCC)n1,inactive,–
O=C(Nc1ccccc1)Nc1ccnc(Cl)c1,–,70.7 µM (active)
CCOC(=O)CC(SP(=S)(OC)OC)C(=O)OCC (stereo not given),inactive,–
CCOP(=S)(OCC)SCn1c(=O)oc2cc(Cl)ccc21,inactive,–
OC(c1ccc(Cl)cc1)(c1cncnc1)c1ccccc1Cl (stereo not given),–,72.4 µM (active)
CCCCC(CC)COC(=O)c1ccccc1C(=O)OCC(CC)CCCC (stereo not given),inactive,–
CS/C(C)=N/OC(=O)N(C)SN(C)C(=O)O/N=C(\C)SC,inactive,–
CCOC(=O)C(Cl)Cc1cc(-n2nc(C)n(C(F)F)c2=O)c(F)cc1Cl (stereo not given),inactive,–
CCc1nn(C)c(C(=O)NCc2ccc(C(C)(C)C)cc2)c1Cl,–,12 µM (active)
COP(N)(=O)SC (stereo not given),inactive,–
N#Cc1nn(-c2c(Cl)cc(C(F)(F)F)cc2Cl)c(N)c1S(=O)C(F)(F)F (stereo not given),–,74.2 µM (active)
COC(=O)c1ccccc1C(=O)OC,inactive,–
CCCN(CCC)c1c([N+](=O)[O-])cc(S(N)(=O)=O)cc1[N+](=O)[O-],inactive,85.9 µM (active)
C=CCC1=C(C)C(OC(=O)C2C(C=C(C)C)C2(C)C)CC1=O (stereo not given),inactive,–
Oc1ccccc1-c1ccccc1,inactive,–
COC(=O)C(C)Oc1ccc(Oc2ccc(Cl)cc2Cl)cc1 (stereo not given),inactive,–
CCCCNC(=O)OCC#CI,inactive,–
